Inconclusive results are not listed. Entries that show only a call come without a potency. Active and inactive are the calls of the source. The call rests on the fitted dose curve; in most records, active means well fitted activation curve with a large enough effect in the signal ratio in the repeat runs (not every such curve was filed as active); inconclusive means weak or mixed curves, or effect the other way; inactive means flat fitted curve, though single readings scatter; the % refers to the signal ratio.
assay: qHTS assay to identify small molecule agonists of the endoplasmic reticulum stress response signaling pathway (AID 1159516); settings: ESRE-bla HeLa, ER stress beta-lactamase reporter, 5 h; series mostly up to 61 µM
From the text: National Center for Advancing Translational Sciences [NCATS]
NIH Chemical Genomics Center [NCGC]
U.S. Environmental Protection Agency [EPA]
National Institutes of Environmental Health Sciences [NIEHS]
National Toxicology Program [NTP]
U.S. Food and Drug Administration [FDA]
Endoplasmic Reticulum (ER) plays an important role in cellular signaling, protein folding/maturation, stress response, lipid biosynthesis, calcium storage and release etc. Under stress conditions, proteins in ER misfold or unfold, and leading to the expression of ER stress responsive genes. ER stress has been associated with a variety of pathophysiological conditions such as cancer, inflammation, neurodegenerative diseases, diabetes, ischemic heart disease etc. To identify the compounds that induce ER stress response, an ER stress reporter cell line, CellSensor ESRE-bla HeLa (Life Technologies, Carlsbad, CA) containing a beta-lactamase reporter gene under control of the Endoplasmic reticulum Stress Response Element (ESRE) was used to screen Tox21 10K compound library.
Tox21 Assay Protocol Summary:
ESRE-bla HeLa cells were dispensed at 1,500 cells/6 uL of assay medium per well into black wall/clear-bottom 1536-well plates using a Multidrop Combi (ThermoFisher Scientific, Waltham, MA) dispenser. After the assay plates were incubated at 37 C and 5% CO2 for an overnight, 23 nL of compounds dissolved in DMSO, positive controls or DMSO only was transferred to the assay plate by a Pintool station (Kalypsys, San Diego, CA). The assay plates were incubated at 37 C and 5% CO2 for 5 hr. One uL of LiveBLAzer B/G FRET substrate (Life Technologies) was added using a Flying Reagent Dispenser (Aurora Discovery, San Diego, CA) and the plates were incubated at room temperature for 2 hr. Fluorescence intensity (405 nm excitation, 460 nm and 530 nm emissions) was measured using an Envision plate reader (PerkinElmer, Shelton, CT).

Compound	Potency
Cc1c[nH]c2ccccc12	inactive
O=C(c1ccccc1)C1CCC1	inactive
Cc1ccc(Nc2c(F)cccc2Cl)c(CC(=O)O)c1	inactive
Cc1ccc2c(c1)CCCN2	inactive
CCN(Cc1cccc(S(=O)(=O)O)c1)c1ccc(C(=C2C=CC(=[N+](CC)Cc3cccc(S(=O)(=O)O)c3)C=C2)c2ccc(O)cc2S(=O)(=O)[O-])cc1	inactive
CCCCCCCC/C=C\CCCCCCCC(=O)OCCO	inactive
O=C(O)CO	inactive
c1ccc2sc(SSc3nc4ccccc4s3)nc2c1	inactive
CCCCCCC(O)CCOC(C)=O (stereo not given)	inactive
CCN(CC)CCNC(=O)c1cc(Cl)c(N)cc1OC	inactive
ClC1=C(Cl)C1(Cl)Cl	inactive
CN1CCCN(C(c2ccccc2)c2ccc(Cl)cc2)CC1 (stereo not given)	inactive
CSCC[C@H](NC(=O)[C@H](Cc1c[nH]c2ccccc12)NC(=O)CCNC(=O)OC(C)(C)C)C(=O)N[C@@H](CC(=O)O)C(=O)N[C@@H](Cc1ccccc1)C(N)=O	inactive
O=CNNC=O	inactive
C=CCOC(=O)COCCC(C)C	inactive
CC(C)Cc1ccc(CC(=O)O)cc1	inactive
CCN(Cc1cccc(S(=O)(=O)O)c1)c1ccc(C(=C2C=CC(=[N+](CC)Cc3cccc(S(=O)(=O)O)c3)C=C2)c2ccccc2S(=O)(=O)[O-])cc1	inactive
CC(C)CC(O)CC(C)C	inactive
C[C@@H]1C[C@H]2[C@@H]3CCC4=CC(=O)C=C[C@]4(C)[C@@]3(F)[C@@H](O)C[C@]2(C)[C@@]1(O)C(=O)COP(=O)(O)O	inactive
CC1CCc2nccnc21 (stereo not given)	inactive

Compound	Potency
C1CCCCC1	inactive
CCC(C)(C)C(=O)O	inactive
CNC1CCCN(c2c(F)cc3c(=O)c(C(=O)O)cn(C4CC4)c3c2OC)C1 (stereo not given)	inactive
CS(=O)(=O)c1ccc([C@@H](C[C@H]2CCC(=O)C2)C(=O)Nc2cnccn2)cc1Cl	inactive
C=C(C)C(=O)OCCC(F)(F)C(F)(F)C(F)(F)C(F)(F)C(F)(F)C(F)(F)F	inactive
CCN(CC)CCOc1ccccc1C(=O)CCc1ccccc1	inactive
O=C(Nc1ccc(C(=O)O)c(O)c1)c1ccccc1	inactive
Cc1ccc2c(c1[N+](=O)[O-])C(=O)c1ccccc1C2=O	inactive
CCCCCC	inactive
CCN(CC)C(=O)/C(C#N)=C/c1cc(O)c(O)c([N+](=O)[O-])c1	inactive
Nc1ccn([C@H]2CS[C@@H](CO)O2)c(=O)n1	inactive
O=C(c1ccccc1)c1ccc(O)cc1	inactive
O=C1CC[C@@H](C(=O)O)N1	inactive
COc1cc(C(C)=O)ccc1OCCCN1CCC(c2noc3cc(F)ccc23)CC1	inactive
C[C@@H]1[C@H](O)[C@@H](C)/C=C/C=C\C=C\C=C\C=C\C=C\C=C\[C@H](O[C@@H]2O[C@H](C)[C@@H](O)[C@H](N)[C@@H]2O)C[C@@H]2O[C@](O)(C[C@@H](O)C[C@@H](O)[C@H](O)CC[C@@H](O)C[C@@H](O)CC(=O)O[C@H]1C)C[C@H](O)[C@H]2C(=O)O (stereo in doubt)	inactive
O=P(O)(O)Oc1ccccc1	inactive
O=S(=O)(O)CO	inactive
O=C1[C@@H]2[C@H]3CC[C@H](C3)[C@@H]2C(=O)N1CCCCN1CCN(c2ncccn2)CC1	inactive
CC(C)(O)c1coc(S(=O)(=O)NC(=O)Nc2c3c(cc4c2CCC4)CCC3)c1	inactive
CC[C@H]1OC(=O)[C@H](C)[C@@H](O[C@H]2C[C@@](C)(OC)[C@@H](O)[C@H](C)O2)[C@H](C)[C@@H](O[C@@H]2O[C@H](C)C[C@H](N(C)C)[C@H]2O)[C@](C)(O)C[C@@H](C)/C(=N\OCOCCOC)[C@H](C)[C@@H](O)[C@]1(C)O	inactive
